PfHsp40 yeast: rescue of yeast from PfHsp40 toxicity, primary screen, S. cerevisiae, ATP luminescence; S. cerevisiae expressing PfHsp40, growth rescue; growth rescue, % at 12.5 µM; hit rate 0.68% among 340,000; AID 504582, 2011; in the data active = growth rescue above about 28%, passing the limit was not always enough;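 also: yeast W303a lacking pdr1 and pdr3 grown in galactose medium; growth measured after three days at 30 °C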
ugtP null kill: growth inhibition of ugtP-null S. aureus, primary screen, RN4220 ugtP deletion, OD600. 16 h. hit rate 0.54% among 330,000. growth inhibition, % (concentration not given with the values). AID 1259309, 2017; in the data active = growth inhibition above about 68%;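 also: plate controls were untreated wells for no effect and antibiotic for full effect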
Sa RN4220 lethal: growth inhibition of S. aureus RN4220, primary screen, OD600; inhibition, % (no concentration beside the values); hit rate 0.33% among 330,000; 16 h; in the data active = inhibition above about 85%;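 also: plate controls were untreated cells for no effect and reference antibiotic for full effect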
BJeLR viability: MLPCN primary cell-based screen for lethality selective to Ras in HRASV12 cells | BJeLR (HRASV12) viability, CellTiter-Glo ATP luminescence, 48 h | inhibition, % (no concentration beside the values) | hit rate 0.17% among 300,000 | AID 1554, 2009; in the data active = inhibition above about 50%
CCHFV vOTU inh: CCHFV vOTU protease inhibitors, primary screen, biochemical, Pep-AMC substrate, fluorescence. inhibition, % at 11.5 µM. hit rate 0.55% among 370,000; in the data active = inhibition above about 30%; also: 0% = vehicle wells with enzyme and 100% = no enzyme wells
* marks the source's active call; other numbers are inactive results; / = no result given. An excerpt weighted towards active compounds, which were near 1.6% of everything screened.

SMILES	PfHsp40 yeast	ugtP null kill	Sa RN4220 lethal	BJeLR viability	CCHFV vOTU inh
COc1ccc(CN2CCN(Cc3ccco3)CC2)cc1	1.1	7.6	5.5	-7.4	11.1
COc1ccc(C(C(=O)NC2CCCCC2)N(C(=O)CCl)c2cccc(Cl)c2)cc1 (stereo not drawn)	-0.7	9.8	25.3	119.0*	5.5
COc1ccccc1NCC(=O)NN=Cc1cccnc1	/	-5.1	0.6	/	/
CCCOc1ccc2ccccc2c1/C=C1\SC(=O)NC1=O	504.5*	18.6	3.9	5.3	17.3
NC(=O)c1ccsc1NC(=O)COC(=O)c1ccc([N+](=O)[O-])o1	-0.8	24.3	4.4	/	21.5
CCOC(=O)C1=Nc2ccccc2C1=[N+]=[N-]	33.4*	/	/	-5.0	7.6
COC(=O)Cn1c(=NC(=O)c2ccc(Cl)s2)sc2cc(C)ccc21	-0.3	2.6	0.9	-4.9	-2.1
O=C(NN=Cc1c[nH]c2ccccc12)c1cc(-c2ccc3ccccc3c2)n[nH]1	/	62.9	83.9	/	/
O=C1c2ccccc2NC(c2ccc(-c3ccc(F)cc3)o2)N1O (stereo not drawn)	167.9*	/	/	/	-4.8
CCN1/C(=C/C=C/C=C/C=C/c2sc3ccccc3[n+]2CC)Sc2ccccc21	-0.5	98.1*	91.6*	62.9*	5.0
Cc1c(Cl)cccc1-c1ccc(C=Nn2cnnc2)o1	/	5.3	2.0	/	/
COc1ccc(C(C)=NNc2nccnc2Cl)cc1	/	-7.3	2.0	/	/
O=C(Nc1nnc(C2=COCCO2)o1)c1cccc(C(F)(F)F)c1	0.8	82.1	95.0*	15.8	-5.2
O=C(/C=C/c1cc(Br)ccc1O)c1ccco1	0.4	92.4*	90.8*	-4.4	-0.4
C#CC[N+]1(CC#Cc2ccccc2)CCCC1	4.1	-2.6	4.4	-3.9	-4.7
CC(=O)OCC1OC(n2cc(F)c(=O)[nH]c2=O)C(OC(C)=O)C1OC(C)=O (stereo not drawn)	-1.3	2.6	3.1	-4.8	1.5
COc1cc(/C=N/NC(=O)c2cc(-c3cccn3C)n[nH]2)cc(OC)c1OC	0.5	/	/	8.3	5.8
C=CCC(CC(=O)NC(CO)Cc1ccccc1)C(=O)NCCOC(=O)C(CC=C)Cc1ccc(F)cc1 (stereo not drawn)	/	-5.9	2.5	/	/
COc1ccc([N+](=O)[O-])cc1NC(=O)C(C)OC(=O)c1ccccc1C(=O)c1ccc(Cl)cc1 (stereo not drawn)	71.6*	-8.0	1.9	-15.1	6.8
Cc1cc(O)c2c(c1O)C(=O)[C@]13C(=C2O)C(=O)[C@@H]2[C@@H](O)[C@H]1[C@@H]1[C@H](O)[C@H]3C(=O)C3=C(O)c4c(O)cc(C)c(O)c4C(=O)[C@]312	71.0*	98.8*	98.9*	/	/
COc1ccc(C2CC(=O)C=C(C=Cc3ccccc3)C2)cc1 (stereo not drawn)	/	7.4	9.3	/	/
O=C1CCCc2c1ccc1ccccc21	28.8*	0.1	6.6	/	-2.0
Nc1nnc(CC(=O)NN=Cc2ccc(-c3cccc(Cl)c3)o2)s1	/	3.1	-10.3	/	/
C=CCN1c2ccccc2[C@]23CC(C(=O)OC)N(C(=O)OCC)C2=NC(C(=O)OC)=C(C(=O)OC)C13 (stereo partly drawn)	/	6.6	3.4	/	/
CCCCCn1c(=O)c(C(=O)Nc2cnccn2)c(O)c2ccccc21	18.6	99.4*	73.7	-17.2	9.4
SMILES	PfHsp40 yeast	ugtP null kill	Sa RN4220 lethal	BJeLR viability	CCHFV vOTU inh
Cc1cccc(CSc2nnnn2-c2ccccc2)c1	32.6*	-9.7	4.7	-5.2	1.6
Cc1ccc(C=NN=Cc2ccc(C)cc2)cc1	/	9.8	2.2	/	/
COc1ccc(/C=N\NC(=O)c2cccc(F)c2)cc1COc1ccccc1	4.0	/	/	54.4*	0.3
COc1cccc(NC=C2C(=O)OC3(CCCCC3)OC2=O)c1	314.0*	12.3	5.8	-2.4	6.8
CCCC(=O)NC(c1ccccc1OC)c1ccc2cccnc2c1O (stereo not drawn)	374.0*	21.6	14.2	18.4	/
C=CCc1ccc(OCC(O)CN2CCCCC2)c(OC)c1 (stereo not drawn)	0.4	12.5	1.2	-2.4	0.0
Cc1nc2ccc(NC(=O)c3cccs3)cc2c(=O)n1Cc1ccc(Cl)cc1	30.7*	17.9	-1.1	-2.8	-14.6
CCc1c(C)c(C#N)c2nc3ccccc3n2c1-n1nc(C)cc1C	-0.3	3.5	2.0	13.8	-0.9
CCCSc1ccc([C@H]2N[C@@](CC(C)C)(C(=O)OC)[C@H]3C(=O)N(C)C(=O)[C@@H]23)cc1	-0.7	/	/	-7.2	-1.6
FC(F)(F)c1cc(Cl)c2nc(-c3cccc(Cl)c3)c(Cc3cccc(Cl)c3)n2c1	/	/	/	/	4.1
CCCCCCCn1c(=O)c(C(=O)Nc2cnccn2)c(O)c2ccccc21	12.4	97.6*	98.2*	-44.3	-19.5
CC=C(C)C(=O)Nc1cccc(C2=NOC3(C2)CC(C(N)=O)N(C(=O)c2ccccc2C(=O)c2ccccc2)C3)c1 (stereo not drawn)	/	-1.2	2.0	/	/
Cc1cc(C)nc(SCc2ccc(Cl)cc2)n1	0.2	6.5	2.5	-7.2	-6.2
O=S(=O)(N=C(Sc1ccc(Cl)cc1)c1ccccc1)c1ccccc1	/	92.1*	26.2	/	/
O=S(=O)(C=Cc1ccccc1)Nc1cccc(S(=O)(=O)NC2=NCCC2)c1	/	-2.9	9.1	/	/
CCN(c1cccc(C)c1)c1nc2ccsc2c(=O)s1	1.9	88.4*	-3.5	-8.4	-1.7
Cc1cc(/C=N/n2cnnc2)c(C)n1-c1ccc(OCc2ccc(Cl)cc2Cl)cc1	0.8	/	/	12.0	/
NC(=O)c1sc2nnc(-c3ccccc3)c(-c3ccccc3)c2c1N	0.8	83.9*	1.9	2.8	-9.9
COc1cc2c(cc1OC)C1C(CC=C3CCN(C)C31)OC2O (stereo not drawn)	/	-15.6	5.3	/	/
COc1ccc(S(=O)(=O)N(CCc2ccccc2)CC(N)=O)cc1	104.5*	2.6	5.7	3.6	-5.4
CCN1/C(=C/C=C/c2sc3ccccc3[n+]2CC)Sc2ccccc21	254.1*	/	/	68.8*	/
CCCCCCNC(=O)CC(c1ccccc1)c1cc(Br)ccc1O (stereo not drawn)	39.6*	-26.4	-15.1	-6.5	24.2
CC1(C)CC(NS(=O)(=O)OCC(Cl)(Cl)Cl)c2cc(C#N)ccc2O1 (stereo not drawn)	13.7	99.0*	99.1*	9.7	4.1
Cc1ccc(-c2cc(-c3nnc(SCC(=O)Nc4ccc(OCc5ccccc5)cc4)n3N)[nH]n2)cc1	/	/	/	/	-4.0
CCn1cc(C(=O)O)c(=O)c2cc(F)c(N3CCN(C(=S)NC(=O)c4cccc(F)c4)CC3)cc21	1.1	9.0	12.4	4.3	-13.1
CC(C)(C)C1C=C(C(=O)N2CCN(Cc3ccc4c(c3)OCO4)CC2)OC(OCCCCO)C1 (stereo not drawn)	/	-4.3	6.0	/	/
CC(=O)n1cc(N(C(=O)CCl)c2ccccc2)c2ccccc21	8.0	40.9	37.4	100.4*	9.2
COc1cc(C=NNC(=O)[C@H](Cc2c[nH]c3ccccc23)NC(=O)OCC(C)C)cc([N+](=O)[O-])c1O	/	0.4	4.6	/	/
Cc1cccc(N=Cc2nc(-c3ccccc3Br)oc2O)n1	/	1.1	2.0	/	/

Source: PubChem (several laboratories)
